According to PubChem BioAssay:
For some assays here: Results with a measured potency or affinity are listed apart. The source made the active and inactive calls. Unless noted, no rule for the calls is given here.

Key:
[1] = antimalarial activity against Dd2 strain (AID 2302;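 active = growth inhibition above 50% at the single 2 µM test dose, taken to imply half-maximal potency below 2 µM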;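 also: 0% = DMSO untreated growth and 100% = chloroquine plus artemisinin killed control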); conditions: P. falciparum Dd2 in RBCs, LDH growth readout, 72 h; at 2 µM; stronger effect = higher value
[2] = HepG2 cytotoxicity, primary screen, cytotoxicity control for P. falciparum antimalarial project, cell-based, ATP luminescence (AID 2303;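 active = inhibition above 50%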;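 also: 0% = DMSO wells and 100% = digitonin-killed cells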); conditions: HepG2 viability, 24-48 h, at 10 µM, stronger effect = higher value
[3] = biological target: L-lactate dehydrogenase (Plasmodium falciparum (isolate CDC / Honduras)) (UniProt Q27743); assay: PfLDH activity inhibition – cell lysate, 3D7 strain, counter-screen for P. falciparum growth inhibition project (AID 2304);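 also: 0% = vehicle and 100% = reference inhibitor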; conditions: P. falciparum 3D7 crude extract, LDH APAD/NBT absorbance; at 2 µM; stronger effect = higher value
L-lactate dehydrogenase (Plasmodium falciparum (isolate CDC / Honduras)), sequence (Q27743 whole entry, looked up): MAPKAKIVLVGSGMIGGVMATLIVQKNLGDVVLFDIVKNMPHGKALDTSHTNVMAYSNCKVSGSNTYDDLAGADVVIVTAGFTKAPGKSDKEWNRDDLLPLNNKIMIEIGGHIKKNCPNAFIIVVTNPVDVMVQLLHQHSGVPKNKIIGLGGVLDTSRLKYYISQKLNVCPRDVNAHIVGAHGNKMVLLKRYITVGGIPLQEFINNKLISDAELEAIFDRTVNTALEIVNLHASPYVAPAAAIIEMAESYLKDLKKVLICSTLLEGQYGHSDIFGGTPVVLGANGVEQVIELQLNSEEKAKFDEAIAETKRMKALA

[4] = inhibition of 3D7 malaria parasite growth – strain 3D7 (AID 2306);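 also: 0% = DMSO wells and 100% = chloroquine plus artemisinin control wells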; conditions: P. falciparum 3D7 erythrocytic growth, LDH absorbance, 72 h; at 2 µM; stronger effect = higher value
[5] = biological target: Calcium-dependent protein kinase 1 (Plasmodium falciparum (isolate 3D7)) (UniProt P62344); assay: PfCDPK1 kinase inhibitors, biochemical, TCAMS library (AID 1159585; cut-off not given, nearly all actives have IC50 up to about 0.98 µM;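 also: inhibitors leave more ATP so luminescence rises with inhibition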); conditions: recombinant PfCDPK1, Kinase-Glo ATP depletion luminescence
Calcium-dependent protein kinase 1 (Plasmodium falciparum (isolate 3D7)), sequence (P62344 whole entry, looked up): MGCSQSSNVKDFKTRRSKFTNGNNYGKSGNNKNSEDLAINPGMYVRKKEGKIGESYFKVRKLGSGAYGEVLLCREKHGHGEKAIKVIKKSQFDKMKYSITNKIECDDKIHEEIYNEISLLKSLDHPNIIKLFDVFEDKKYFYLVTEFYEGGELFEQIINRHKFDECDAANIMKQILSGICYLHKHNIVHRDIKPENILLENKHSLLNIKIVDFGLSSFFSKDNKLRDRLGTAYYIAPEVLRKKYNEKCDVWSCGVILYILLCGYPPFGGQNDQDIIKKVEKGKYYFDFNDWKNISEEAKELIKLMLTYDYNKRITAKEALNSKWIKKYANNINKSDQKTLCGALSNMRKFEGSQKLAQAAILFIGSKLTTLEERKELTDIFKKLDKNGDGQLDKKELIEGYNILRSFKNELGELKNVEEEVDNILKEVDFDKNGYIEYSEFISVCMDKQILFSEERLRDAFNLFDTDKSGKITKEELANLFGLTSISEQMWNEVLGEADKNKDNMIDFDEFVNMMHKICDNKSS

[6] = biological target: Plasmodium falciparum protein kinase 6 (PK6, PF3D7_1337100) (UniProt Q8IDW1); assay: PfPK6 kinase inhibitors, biochemical, TCAMS library (AID 1159586); conditions: recombinant PfPK6, Kinase-Glo ATP depletion luminescence
Plasmodium falciparum protein kinase 6 (PK6, PF3D7_1337100), sequence (Q8IDW1 1-305): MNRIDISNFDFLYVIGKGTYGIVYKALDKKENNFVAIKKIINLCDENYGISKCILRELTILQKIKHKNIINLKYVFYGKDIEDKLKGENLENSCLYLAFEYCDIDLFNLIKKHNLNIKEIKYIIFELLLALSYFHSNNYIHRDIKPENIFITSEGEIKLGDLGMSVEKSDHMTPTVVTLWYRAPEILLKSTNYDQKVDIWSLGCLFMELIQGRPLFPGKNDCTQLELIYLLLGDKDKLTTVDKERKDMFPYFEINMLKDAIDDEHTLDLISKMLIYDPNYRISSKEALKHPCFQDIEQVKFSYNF

[7] = biological target: Protein kinase 7 (PK7), Plasmodium falciparum 3D7 (PF3D7_0213400) (UniProt Q7YTF7); assay: inhibition of Plasmodium PK7 catalytic activity – biochemical, TCAMS antimalarial set, Kinase-Glo luminescence (AID 1159587); conditions: recombinant PfPK7, Kinase-Glo ATP depletion luminescence
Protein kinase 7 (PK7), Plasmodium falciparum 3D7 (PF3D7_0213400), sequence (Q7YTF7 1-343): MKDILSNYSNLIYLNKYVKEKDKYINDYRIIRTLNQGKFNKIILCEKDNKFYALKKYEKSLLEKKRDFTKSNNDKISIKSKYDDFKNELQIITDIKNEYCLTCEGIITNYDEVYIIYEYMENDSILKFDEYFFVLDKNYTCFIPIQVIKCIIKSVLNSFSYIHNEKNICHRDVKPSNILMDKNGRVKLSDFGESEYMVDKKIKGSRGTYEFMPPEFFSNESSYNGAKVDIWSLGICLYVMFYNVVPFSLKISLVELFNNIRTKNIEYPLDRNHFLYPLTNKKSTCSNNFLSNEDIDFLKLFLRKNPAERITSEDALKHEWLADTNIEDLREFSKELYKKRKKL

[8] = biological target: Calcium-dependent protein kinase 4 (Plasmodium falciparum (isolate 3D7)) (UniProt Q8IBS5); assay: PfCDPK4 kinase inhibitors, biochemical, TCAMS library (AID 1159588; cut-off not given, nearly all actives have IC50 up to about 0.91 µM); conditions: recombinant PfCDPK4, Kinase-Glo ATP depletion luminescence
Calcium-dependent protein kinase 4 (Plasmodium falciparum (isolate 3D7)), sequence (Q8IBS5 whole entry, looked up): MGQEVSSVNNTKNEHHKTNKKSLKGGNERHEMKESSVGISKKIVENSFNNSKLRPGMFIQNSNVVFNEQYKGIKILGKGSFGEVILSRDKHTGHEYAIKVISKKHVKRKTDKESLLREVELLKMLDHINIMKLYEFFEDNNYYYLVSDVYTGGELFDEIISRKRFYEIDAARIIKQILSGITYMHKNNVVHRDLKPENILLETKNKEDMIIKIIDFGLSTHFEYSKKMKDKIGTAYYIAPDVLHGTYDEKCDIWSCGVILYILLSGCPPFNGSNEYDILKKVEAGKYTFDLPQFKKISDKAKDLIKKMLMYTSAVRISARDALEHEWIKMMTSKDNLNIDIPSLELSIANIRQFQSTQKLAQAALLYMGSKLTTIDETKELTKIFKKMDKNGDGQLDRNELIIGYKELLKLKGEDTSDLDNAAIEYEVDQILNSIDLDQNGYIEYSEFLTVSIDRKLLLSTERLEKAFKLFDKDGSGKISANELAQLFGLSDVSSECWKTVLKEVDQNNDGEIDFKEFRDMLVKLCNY

Cc1cccc(Cl)c1S(=O)(=O)N1CCCCC(c2ccc(C(F)(F)F)cc2)=N1
active: growth inhibition [1] 100% | growth inhibition [4] 100%
inactive: inhibition [2] 5% | inhibition [3] 1% | outcome [5] | outcome [6] | outcome [7] | outcome [8]

OCCN1CCN(Cc2cccc(-c3ccc(-c4nc5ccc(C(F)(F)F)cc5[nH]4)s3)c2)CC1
active: growth inhibition [1] 98% | growth inhibition [4] 101%
inactive: inhibition [2] 42% | inhibition [3] -5% | outcome [5] | outcome [6] | outcome [7] | outcome [8]

O=C(c1cc(C(=O)Nc2ccccc2)c(=O)n(-c2ccccc2)c1)c1cc(Cl)ccc1O
inactive: inhibition [2] 9% | inhibition [3] -1% | outcome [5] | outcome [6] | outcome [7] | outcome [8]
active: growth inhibition [1] 95% | growth inhibition [4] 100%

O=C(Nc1ccc(C(F)(F)F)cc1)c1cccc(S(=O)(=O)NC2CCN(Cc3ccccc3)C2)c1 (stereo not given)
inactive: growth inhibition [1] -2% | inhibition [2] 39% | inhibition [3] -5% | outcome [5] | outcome [6] | outcome [7] | outcome [8]
active: growth inhibition [4] 88%

COc1ccc(-c2ccc(NC(=O)c3cccc(Cl)c3)cc2)cc1CN1CCCC1
inactive: inhibition [2] 35% | inhibition [3] 4% | outcome [5] | outcome [6] | outcome [7] | outcome [8]
active: growth inhibition [1] 84% | growth inhibition [4] 100%

CNCc1cccc2[nH]c(-c3csc(Cc4cc(Cl)ccc4OCC(C)C)n3)nc12
inactive: growth inhibition [1] 33% | inhibition [2] 9% | inhibition [3] -4% | outcome [5] | outcome [6] | outcome [7] | outcome [8]
active: growth inhibition [4] 100%

O=C(/C=C/c1ccc(Cl)c(Cl)c1)NCCCCCN1CCC(CCNC(=O)Cc2ccc(Cl)cc2)CC1
active: growth inhibition [4] 83%
inactive: growth inhibition [1] 0% | inhibition [2] 45% | inhibition [3] -8% | outcome [5] | outcome [6] | outcome [7] | outcome [8]

Cc1cc(N[C@@H](CC(C)C)C(=O)Nc2ccccc2)nc(Nc2ccccc2)n1
inactive: inhibition [2] -2% | inhibition [3] -1% | outcome [5] | outcome [6] | outcome [7] | outcome [8]
active: growth inhibition [1] 93% | growth inhibition [4] 99%

CCCc1ccc(S(=O)(=O)NC2CCN(c3ccnc(Nc4ccc(F)cc4)n3)C2)cc1 (stereo not given)
active: growth inhibition [1] 56% | growth inhibition [4] 95%
inactive: inhibition [2] 40% | inhibition [3] -6% | outcome [5] | outcome [6] | outcome [7] | outcome [8]

O=C(Nc1ccc([N+](=O)[O-])cc1O)Nc1ccccc1Oc1ccccc1
inactive: growth inhibition [1] 1% | inhibition [2] 45% | inhibition [3] -8% | outcome [5] | outcome [6] | outcome [7] | outcome [8]
active: growth inhibition [4] 92%

CC(C)CNCc1cccc(-c2cccc(CNC3CCN(Cc4ccccc4)CC3)c2)c1
active: growth inhibition [1] 99% | growth inhibition [4] 102%
inactive: inhibition [2] 32% | inhibition [3] -2% | outcome [5] | outcome [6] | outcome [7] | outcome [8]

COc1ccc2nccc(NC(=O)N3CCC(NCc4cc5ccccc5[nH]4)CC3)c2n1
active: growth inhibition [4] 85%
inactive: growth inhibition [1] 29% | inhibition [2] 27% | inhibition [3] -5% | outcome [5] | outcome [6] | outcome [7] | outcome [8]

Cc1cc(NC(=O)c2cccs2)ccc1OC1CCN(Cc2ccc(F)cc2)C1 (stereo not given)
inactive: inhibition [2] 0% | inhibition [3] 0% | outcome [5] | outcome [6] | outcome [7] | outcome [8]
active: growth inhibition [1] 92% | growth inhibition [4] 95%

COc1ccc(-c2cccc(NC(=O)c3cccc(F)c3)c2)cc1CN1CCCN(C)CC1
inactive: inhibition [2] 42% | inhibition [3] 0% | outcome [5] | outcome [6] | outcome [7] | outcome [8]
active: growth inhibition [1] 78% | growth inhibition [4] 101%

O=C(NCCNc1ccnc(Nc2ccc(F)cc2)n1)Nc1ccccc1F
active: growth inhibition [4] 93%
inactive: growth inhibition [1] 4% | inhibition [2] 22% | inhibition [3] 5% | outcome [5] | outcome [6] | outcome [7] | outcome [8]

COc1ccc(OCC(=O)Nc2cc(-c3nc4ccccc4[nH]3)ccc2Cl)cc1
inactive: growth inhibition [1] 33% | inhibition [2] 18% | inhibition [3] -4% | outcome [5] | outcome [6] | outcome [7] | outcome [8]
active: growth inhibition [4] 94%

O=S(=O)(Nc1cccc(F)c1CNCc1ccccn1)c1ccc(Cl)c(Cl)c1
active: growth inhibition [4] 92%
inactive: growth inhibition [1] 34% | inhibition [2] 45% | inhibition [3] -5% | outcome [5] | outcome [6] | outcome [7] | outcome [8]

COc1cccc(CC(=O)NC2CCN(c3ccnc4cc(Cl)ccc34)C2)c1 (stereo not given)
inactive: inhibition [2] 9% | inhibition [3] -2% | outcome [5] | outcome [6] | outcome [7] | outcome [8]
active: growth inhibition [1] 85% | growth inhibition [4] 101%

CC(C)(C)OC(=O)NCc1ccc(Nc2nnc(-c3ccc(OCC(=O)NCc4ccc(C(C)(C)C)cc4)c([N+](=O)[O-])c3)o2)cc1
inactive: inhibition [2] 10% | inhibition [3] -2% | outcome [5] | outcome [6] | outcome [7] | outcome [8]
active: growth inhibition [1] 82% | growth inhibition [4] 96%

OC(CNc1cccc(Cl)c1)Cn1c2ccc(Cl)cc2c2cc(Cl)ccc21 (stereo not given)
active: growth inhibition [4] 95%
inactive: growth inhibition [1] 33% | inhibition [2] 8% | inhibition [3] 6% | outcome [5] | outcome [6] | outcome [7] | outcome [8]

COc1cccc(C2C(C(=O)Nc3ccccc3)=C(C)N=c3s/c(=C\c4ccc(O)cc4)c(=O)n32)c1 (stereo not given)
inactive: inhibition [2] 15% | inhibition [3] 6% | outcome [5] | outcome [6] | outcome [7] | outcome [8]
active: growth inhibition [1] 97% | growth inhibition [4] 97%

CC(C)(C)c1ccc(S(=O)(=O)Nc2cc(Cl)ccc2Cn2ccc(N3CCNCC3)nc2=O)cc1
inactive: inhibition [2] -9% | inhibition [3] 2% | outcome [5] | outcome [6] | outcome [7] | outcome [8]
active: growth inhibition [1] 74% | growth inhibition [4] 95%

Cc1ccc2nc(C)n(C3CCN(C(=O)Cc4ccc(F)c(F)c4)CC3)c2c1
inactive: inhibition [2] 4% | inhibition [3] 0% | outcome [5] | outcome [6] | outcome [7] | outcome [8]
active: growth inhibition [1] 100% | growth inhibition [4] 100%

CC1CCCCN1S(=O)(=O)c1ccc(NC(=O)c2cc(-c3ccccc3O)n[nH]2)cc1 (stereo not given)
inactive: inhibition [2] 26% | inhibition [3] -1% | outcome [5] | outcome [6] | outcome [7] | outcome [8]
active: growth inhibition [1] 96% | growth inhibition [4] 90%

CN(C)c1ccc(-c2nc3ccc(N)cc3[nH]2)cc1
inactive: inhibition [2] 1% | inhibition [3] -1% | outcome [5] | outcome [6] | outcome [7] | outcome [8]
active: growth inhibition [1] 97% | growth inhibition [4] 102%

CC(=O)Nc1ccc(CN2CCC(NC(=O)c3cc(-c4ccc(N(C)C)cc4)cs3)C2)cc1 (stereo not given)
active: growth inhibition [4] 83%
inactive: growth inhibition [1] 1% | inhibition [2] 15% | inhibition [3] 5% | outcome [5] | outcome [6] | outcome [7] | outcome [8]

c1ccc2c(Nc3ccc(OCCOCCOc4ccc(Nc5c6ccccc6nc6ccccc56)cc4)cc3)c3ccccc3nc2c1
active: growth inhibition [1] 97% | growth inhibition [4] 101%
inactive: inhibition [2] 38% | inhibition [3] 7% | outcome [5] | outcome [6] | outcome [7] | outcome [8]

O=C(Nc1ccc(-c2ccccc2)cc1)Nc1cccc(Cn2cnc(N3CCCNCC3)cc2=O)c1
active: growth inhibition [4] 88%
inactive: growth inhibition [1] 13% | inhibition [2] 8% | inhibition [3] 4% | outcome [5] | outcome [6] | outcome [7] | outcome [8]

Cc1cc(NC(=O)c2ccc(-c3ccccc3)cc2)no1
inactive: inhibition [2] 5% | inhibition [3] 0% | outcome [5] | outcome [6] | outcome [7] | outcome [8]
active: growth inhibition [1] 57% | growth inhibition [4] 83%

Cc1nc(-c2cccc(Nc3nccc(NCC(O)c4cccc(C(F)(F)F)c4)n3)c2)cs1 (stereo not given)
active: growth inhibition [1] 99% | growth inhibition [4] 100%
inactive: inhibition [2] 14% | inhibition [3] 0% | outcome [5] | outcome [6] | outcome [7] | outcome [8]

CCOc1cc(C(=O)NCCCN2CCN(c3cccc(Cl)c3)CC2)ccc1-c1nc2cc(Cl)c(F)cc2[nH]1
active: growth inhibition [4] 96%
inactive: growth inhibition [1] 19% | inhibition [2] 16% | inhibition [3] 7% | outcome [5] | outcome [6] | outcome [7] | outcome [8]

COc1ccc2nccc([C@@H](O)CN3CCC(NC(=O)c4[nH]c5ccccc5c4-c4ccccc4)CC3)c2c1
inactive: inhibition [2] 18% | inhibition [3] 0% | outcome [5] | outcome [6] | outcome [7] | outcome [8]
active: growth inhibition [1] 68% | growth inhibition [4] 96%

Cc1cn(CC(=O)Nc2cccc(-c3cccc(-c4nc5ccc(C(F)(F)F)cc5[nH]4)c3)c2)c(=O)[nH]c1=O
active: growth inhibition [1] 51% | growth inhibition [4] 92%
inactive: inhibition [2] 15% | inhibition [3] -1% | outcome [5] | outcome [6] | outcome [7] | outcome [8]

O=C(Nc1ccc(CCNCc2ccccc2)cc1)Nc1ccc(OC(F)(F)F)cc1
inactive: growth inhibition [1] 22% | inhibition [2] -2% | inhibition [3] -2% | outcome [5] | outcome [6] | outcome [7] | outcome [8]
active: growth inhibition [4] 102%

COc1cc(Nc2nccc(N3CCC(NC(=O)c4cccc(C#N)c4)C3)n2)cc(OC)c1OC (stereo not given)
inactive: inhibition [2] 13% | inhibition [3] -8% | outcome [5] | outcome [6] | outcome [7] | outcome [8]
active: growth inhibition [1] 76% | growth inhibition [4] 91%

CCN(CC)CCCCNc1cc(-c2[nH]c(C(C)(C)C)nc2-c2ccc3cc(OC)ccc3c2)ccn1
active: growth inhibition [1] 76% | growth inhibition [4] 85%
inactive: inhibition [2] 23% | inhibition [3] 5% | outcome [5] | outcome [6] | outcome [7] | outcome [8]

N#Cc1ccc(S(=O)(=O)N2C(c3cccc([N+](=O)[O-])c3)C(C(=O)c3ccccc3)N(C3CCCCC3)C2c2cccc([N+](=O)[O-])c2)cc1 (stereo not given)
active: growth inhibition [1] 79% | growth inhibition [4] 83%
inactive: inhibition [2] 16% | inhibition [3] -1% | outcome [5] | outcome [6] | outcome [7] | outcome [8]

COc1ccccc1-c1nc2nc(N)nc(N)c2nc1-c1ccccc1OC
active: growth inhibition [4] 84%
inactive: growth inhibition [1] 1% | inhibition [2] 27% | inhibition [3] 1% | outcome [5] | outcome [6] | outcome [7] | outcome [8]

COc1cc2nc(Nc3ccc4c(c3)OCCO4)nc(N)c2cc1OC
inactive: inhibition [2] 13% | inhibition [3] -3% | outcome [5] | outcome [6] | outcome [7] | outcome [8]
active: growth inhibition [1] 80% | growth inhibition [4] 101%

COc1c(C=NNc2nc(Nc3ccccc3)nc(Nc3ccccc3)n2)ccc(Br)c1O
active: inhibition [2] 63% | growth inhibition [4] 98%
inactive: growth inhibition [1] 37% | inhibition [3] 5% | outcome [5] | outcome [6] | outcome [7] | outcome [8]
